Assays:
Assay in all cases: DAPPL (digital affinity profiling via proximity ligation, sequencing); 10 mM Tris-HCl pH 7.5, 50 mM NaCl, 1 mM DTT, 4% glycerol, room temperature, 30 min; GST-TFs on glutathione beads, 16-mer random dsDNA library, 0.1% formaldehyde crosslink after washing; high values mean tight binding
Conditions in all cases: protein: recombinant; tags: N-terminal GST; dsDNA, one strand shown
[1] = target: T1, ERF (Homo sapiens, UniProt P50548 1-548)
T1 sequence: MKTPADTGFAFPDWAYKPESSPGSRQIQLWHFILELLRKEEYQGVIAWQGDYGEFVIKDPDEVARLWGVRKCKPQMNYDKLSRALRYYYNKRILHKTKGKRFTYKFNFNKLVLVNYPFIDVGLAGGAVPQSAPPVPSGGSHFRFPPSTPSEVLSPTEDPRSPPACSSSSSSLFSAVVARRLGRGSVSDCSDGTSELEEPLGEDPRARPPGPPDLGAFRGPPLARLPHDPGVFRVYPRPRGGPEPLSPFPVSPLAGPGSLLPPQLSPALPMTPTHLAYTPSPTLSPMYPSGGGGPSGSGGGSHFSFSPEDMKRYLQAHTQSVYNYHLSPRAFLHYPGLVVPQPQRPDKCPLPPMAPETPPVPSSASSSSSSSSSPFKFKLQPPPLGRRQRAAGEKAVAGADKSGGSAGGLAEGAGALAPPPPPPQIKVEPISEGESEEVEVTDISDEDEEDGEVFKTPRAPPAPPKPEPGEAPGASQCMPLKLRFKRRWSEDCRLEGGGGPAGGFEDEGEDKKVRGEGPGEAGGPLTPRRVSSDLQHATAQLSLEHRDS
Outline: (§1)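 Yeast served to express human transcription factors as GST fusions, which were then captured on glutathione beads and labelled with DNA barcodes. Pooled with a tag-only sample, they were incubated with 200 nmole of a 16-mer random double-stranded DNA library for 30 min at room temperature in Tris/NaCl/DTT/glycerol buffer, washed, crosslinked with 0.1% formaldehyde, ligated by proximity, amplified by PCR and sequenced. Dividing each hexamer's read frequency for a factor by its frequency for the tag-only sample gives the binding signal.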

[2] = target: T2, ETV3L (Homo sapiens, UniProt Q6ZN32 1-361)
T2 sequence: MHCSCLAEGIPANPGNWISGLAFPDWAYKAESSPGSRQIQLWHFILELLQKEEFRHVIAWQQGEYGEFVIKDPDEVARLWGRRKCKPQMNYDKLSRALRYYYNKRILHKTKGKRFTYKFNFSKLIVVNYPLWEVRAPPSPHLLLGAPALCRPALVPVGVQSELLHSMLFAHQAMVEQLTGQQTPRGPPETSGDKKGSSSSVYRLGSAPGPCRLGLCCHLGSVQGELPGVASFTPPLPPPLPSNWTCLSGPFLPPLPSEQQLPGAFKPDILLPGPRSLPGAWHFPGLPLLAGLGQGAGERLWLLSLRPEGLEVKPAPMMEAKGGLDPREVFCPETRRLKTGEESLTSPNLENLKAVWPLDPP
Outline: as §1

[3] = target: T3, ETS2 (Homo sapiens, UniProt P15036 1-469)
T3 sequence: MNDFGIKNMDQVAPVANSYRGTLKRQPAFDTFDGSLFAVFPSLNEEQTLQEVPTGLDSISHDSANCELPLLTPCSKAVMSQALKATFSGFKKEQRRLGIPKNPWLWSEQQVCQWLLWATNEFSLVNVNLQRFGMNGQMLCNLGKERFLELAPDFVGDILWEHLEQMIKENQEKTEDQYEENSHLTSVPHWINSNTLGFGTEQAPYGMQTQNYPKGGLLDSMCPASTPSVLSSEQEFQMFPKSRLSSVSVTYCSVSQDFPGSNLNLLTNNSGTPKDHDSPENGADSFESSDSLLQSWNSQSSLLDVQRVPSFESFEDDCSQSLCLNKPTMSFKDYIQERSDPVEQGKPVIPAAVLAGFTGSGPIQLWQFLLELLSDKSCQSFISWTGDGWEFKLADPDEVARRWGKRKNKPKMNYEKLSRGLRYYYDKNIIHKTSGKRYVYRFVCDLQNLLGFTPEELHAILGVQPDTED
Outline: as §1

[4] = target: T4, SPDEF (Homo sapiens, UniProt O95238 1-335)
T4 sequence: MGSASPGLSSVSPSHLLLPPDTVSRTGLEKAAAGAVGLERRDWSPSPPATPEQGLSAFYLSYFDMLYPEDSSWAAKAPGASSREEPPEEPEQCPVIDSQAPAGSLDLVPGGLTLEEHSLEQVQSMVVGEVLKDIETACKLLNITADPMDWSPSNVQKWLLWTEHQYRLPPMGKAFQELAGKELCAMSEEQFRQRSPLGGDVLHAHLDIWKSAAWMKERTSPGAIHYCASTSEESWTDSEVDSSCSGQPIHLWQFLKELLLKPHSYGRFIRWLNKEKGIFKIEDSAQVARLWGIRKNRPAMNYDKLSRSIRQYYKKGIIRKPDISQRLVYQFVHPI
Outline: as §1

[5] = target: T5, ETV7 (Homo sapiens, UniProt Q9Y603 1-341)
T5 sequence: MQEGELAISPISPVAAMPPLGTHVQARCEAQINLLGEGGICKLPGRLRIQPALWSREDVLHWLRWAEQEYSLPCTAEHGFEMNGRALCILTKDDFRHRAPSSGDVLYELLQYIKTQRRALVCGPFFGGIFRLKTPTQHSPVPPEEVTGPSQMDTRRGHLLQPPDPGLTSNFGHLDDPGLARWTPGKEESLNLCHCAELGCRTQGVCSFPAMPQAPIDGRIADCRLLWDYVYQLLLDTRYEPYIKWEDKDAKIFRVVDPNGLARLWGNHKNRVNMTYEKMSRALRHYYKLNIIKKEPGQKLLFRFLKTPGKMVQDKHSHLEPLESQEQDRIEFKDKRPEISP
Outline: as §1

[6] = target: T6, ELF5 (Homo sapiens, UniProt Q9UKW6-2 1-255)
T6 sequence: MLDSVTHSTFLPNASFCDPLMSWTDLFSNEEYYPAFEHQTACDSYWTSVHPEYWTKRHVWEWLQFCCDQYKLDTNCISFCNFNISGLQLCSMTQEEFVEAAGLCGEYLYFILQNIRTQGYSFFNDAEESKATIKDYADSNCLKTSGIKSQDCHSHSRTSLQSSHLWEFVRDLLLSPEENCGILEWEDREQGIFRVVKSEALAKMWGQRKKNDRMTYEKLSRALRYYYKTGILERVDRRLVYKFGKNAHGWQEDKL
Outline: as §1

[7] = target: T7, ETV3 (Homo sapiens, UniProt P41162-2 1-143)
T7 sequence: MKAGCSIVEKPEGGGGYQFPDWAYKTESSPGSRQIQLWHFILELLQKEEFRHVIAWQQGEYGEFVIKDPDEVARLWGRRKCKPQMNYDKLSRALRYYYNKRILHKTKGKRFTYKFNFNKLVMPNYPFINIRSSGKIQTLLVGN
Outline: as §1

[8] = target: ETV6 (Homo sapiens, UniProt P41212 1-452)
Outline: as §1

ETV6, sequence (P41212 whole entry): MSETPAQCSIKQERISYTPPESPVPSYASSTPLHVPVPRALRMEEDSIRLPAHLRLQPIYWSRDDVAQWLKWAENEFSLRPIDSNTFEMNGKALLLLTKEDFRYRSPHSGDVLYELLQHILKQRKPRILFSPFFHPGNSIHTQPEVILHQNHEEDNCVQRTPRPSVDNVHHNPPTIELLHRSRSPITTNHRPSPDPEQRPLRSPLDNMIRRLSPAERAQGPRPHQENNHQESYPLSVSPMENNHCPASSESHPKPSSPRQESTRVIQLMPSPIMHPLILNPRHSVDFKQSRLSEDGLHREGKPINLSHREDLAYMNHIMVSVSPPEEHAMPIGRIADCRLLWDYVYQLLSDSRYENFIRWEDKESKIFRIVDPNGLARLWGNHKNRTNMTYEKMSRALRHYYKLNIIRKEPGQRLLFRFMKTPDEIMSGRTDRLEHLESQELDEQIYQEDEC

| Sequence | binding signal [1] | binding signal [2] | binding signal [3] | binding signal [4] | binding signal [5] | binding signal [6] | binding signal [7] | binding signal [8] |
| --- | --- | --- | --- | --- | --- | --- | --- | --- |
| AATAAC | 1.33 fold enrichment (6-mer frequency, TF over GST control) | 1.22 fold enrichment (6-mer frequency, TF over GST control) | 1.27 fold enrichment (6-mer frequency, TF over GST control) | 1.21 fold enrichment (6-mer frequency, TF over GST control) | 1.25 fold enrichment (6-mer frequency, TF over GST control) | 1.31 fold enrichment (6-mer frequency, TF over GST control) | 1.23 fold enrichment (6-mer frequency, TF over GST control) | 1.36 fold enrichment (6-mer frequency, TF over GST control) |
| TCTTCA | 1.29 fold enrichment (6-mer frequency, TF over GST control) | 1.37 fold enrichment (6-mer frequency, TF over GST control) | 1.11 fold enrichment (6-mer frequency, TF over GST control) | 1.25 fold enrichment (6-mer frequency, TF over GST control) | 1.13 fold enrichment (6-mer frequency, TF over GST control) | 1.16 fold enrichment (6-mer frequency, TF over GST control) | 1.16 fold enrichment (6-mer frequency, TF over GST control) | 1.25 fold enrichment (6-mer frequency, TF over GST control) |
| CGATAT | 1.1 fold enrichment (6-mer frequency, TF over GST control) | 1.14 fold enrichment (6-mer frequency, TF over GST control) | 1.12 fold enrichment (6-mer frequency, TF over GST control) | 1.06 fold enrichment (6-mer frequency, TF over GST control) | 1.11 fold enrichment (6-mer frequency, TF over GST control) | 1.06 fold enrichment (6-mer frequency, TF over GST control) | 1.03 fold enrichment (6-mer frequency, TF over GST control) | 1.06 fold enrichment (6-mer frequency, TF over GST control) |
| CCTCCG | 1.41 fold enrichment (6-mer frequency, TF over GST control) | 1.65 fold enrichment (6-mer frequency, TF over GST control) | 1.31 fold enrichment (6-mer frequency, TF over GST control) | 1.36 fold enrichment (6-mer frequency, TF over GST control) | 1.2 fold enrichment (6-mer frequency, TF over GST control) | 1.35 fold enrichment (6-mer frequency, TF over GST control) | 1.3 fold enrichment (6-mer frequency, TF over GST control) | 1.31 fold enrichment (6-mer frequency, TF over GST control) |
| GTAACT | 1.22 fold enrichment (6-mer frequency, TF over GST control) | 1.28 fold enrichment (6-mer frequency, TF over GST control) | 1.25 fold enrichment (6-mer frequency, TF over GST control) | 1.2 fold enrichment (6-mer frequency, TF over GST control) | 1.12 fold enrichment (6-mer frequency, TF over GST control) | 1.24 fold enrichment (6-mer frequency, TF over GST control) | 1.25 fold enrichment (6-mer frequency, TF over GST control) | 1.25 fold enrichment (6-mer frequency, TF over GST control) |
| ATACGT | 1.11 fold enrichment (6-mer frequency, TF over GST control) | 1.18 fold enrichment (6-mer frequency, TF over GST control) | 1.19 fold enrichment (6-mer frequency, TF over GST control) | 1.23 fold enrichment (6-mer frequency, TF over GST control) | 1.1 fold enrichment (6-mer frequency, TF over GST control) | 1.14 fold enrichment (6-mer frequency, TF over GST control) | 1.14 fold enrichment (6-mer frequency, TF over GST control) | 1.14 fold enrichment (6-mer frequency, TF over GST control) |
| ATATGT | 1.25 fold enrichment (6-mer frequency, TF over GST control) | 1.17 fold enrichment (6-mer frequency, TF over GST control) | 1.19 fold enrichment (6-mer frequency, TF over GST control) | 1.13 fold enrichment (6-mer frequency, TF over GST control) | 1.16 fold enrichment (6-mer frequency, TF over GST control) | 1.13 fold enrichment (6-mer frequency, TF over GST control) | 1.1 fold enrichment (6-mer frequency, TF over GST control) | 1.07 fold enrichment (6-mer frequency, TF over GST control) |
| GTACAC | 1.15 fold enrichment (6-mer frequency, TF over GST control) | 1.16 fold enrichment (6-mer frequency, TF over GST control) | 1.18 fold enrichment (6-mer frequency, TF over GST control) | 1.2 fold enrichment (6-mer frequency, TF over GST control) | 1.24 fold enrichment (6-mer frequency, TF over GST control) | 1.2 fold enrichment (6-mer frequency, TF over GST control) | 1.21 fold enrichment (6-mer frequency, TF over GST control) | 1.29 fold enrichment (6-mer frequency, TF over GST control) |
